PubChem BioAssay (NCI)
Compounds without any hit were thinned out: in the full panel of roughly 83,000, 20% have a hit.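 Assay: single dose, 48 h. Readout: percent growth (0 = no net growth; negative = cell death). Active: <10.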 Calls of active or inactive are those of the source.

Experiments:
Assay in all cases: NCI-60 one-dose screen, 48 h (100 = growth as untreated, 0 = no growth, -100 = all killed)
Conditions in all cases: 10 µM unless noted
NCI-H23 lung = tested on: NCI-H23 lung
NCI-H226 lung = tested on: NCI-H226 lung
NCI-H322M lung = tested on: NCI-H322M lung
HOP-62 NSCLC = tested on: HOP-62 NSCLC
NCI-H460 lung = tested on: NCI-H460 lung
HOP-92 NSCLC = tested on: HOP-92 NSCLC
NCI-H522 lung = tested on: NCI-H522 lung
A549/ATCC NSCLC = tested on: A549/ATCC NSCLC
786-0 renal = tested on: 786-0 renal
COLO 205 colon = tested on: COLO 205 colon
DU-145 prostate = tested on: DU-145 prostate
K-562 leukemia = tested on: K-562 leukemia
MALME-3M melanoma = tested on: MALME-3M melanoma
MDA-MB-231 breast = tested on: MDA-MB-231 breast
SF-268 CNS = tested on: SF-268 CNS
SF-295 CNS = tested on: SF-295 CNS
SF-539 CNS = tested on: SF-539 CNS
M14 melanoma = tested on: M14 melanoma
RXF 393 renal = tested on: RXF 393 renal
UACC-257 melanoma = tested on: UACC-257 melanoma

Measured: growth

O=C(c1ccccc1)C(c1ccccc1)N1CCOCC1 (configuration not stated)
inactive: NCI-H23 lung 96.9% | NCI-H226 lung 94.8% | NCI-H322M lung 105% | HOP-62 NSCLC 94.7% | NCI-H460 lung 103% | HOP-92 NSCLC 103% | NCI-H522 lung 90.4% | A549/ATCC NSCLC 90.2% | 786-0 renal 104% | COLO 205 colon 109% | DU-145 prostate 107% | K-562 leukemia 96% | MALME-3M melanoma 103% | MDA-MB-231 breast 105% | SF-268 CNS 99.1% | SF-295 CNS 94.9% | SF-539 CNS 101% | M14 melanoma 99.8%

NC(=O)N1N=C(c2ccc(Cl)cc2)CC1c1cn(-c2ccccc2)nc1-c1ccc(Cl)cc1 (configuration not stated)
inactive: NCI-H23 lung 56.5% | NCI-H226 lung 30.1% | NCI-H322M lung 63.1% | HOP-62 NSCLC 37.8% | NCI-H460 lung 41.9% | HOP-92 NSCLC 49.7% | NCI-H522 lung 56.9% | A549/ATCC NSCLC 41.3% | COLO 205 colon 81.9% | DU-145 prostate 77.7% | K-562 leukemia 78.8% | MDA-MB-231 breast 43.4% | SF-268 CNS 55.4% | SF-295 CNS 40.3% | SF-539 CNS 37.8% | M14 melanoma 79.8%
active: 786-0 renal -7.43% | RXF 393 renal -11.2%

C=CC[n+]1c(/C=C2\Sc3ccccc3N2C)sc(-c2ccccc2)c1-c1ccccc1
active: NCI-H23 lung 0.426% | NCI-H460 lung 8.83% | HOP-92 NSCLC -12.5% | NCI-H522 lung -7.57% | COLO 205 colon -30.2% | K-562 leukemia 7.28% | MALME-3M melanoma 4.72% | SF-295 CNS -17.1%
inactive: NCI-H226 lung 10.3% | NCI-H322M lung 24.2% | HOP-62 NSCLC 17.8% | A549/ATCC NSCLC 14.2% | 786-0 renal 16.8% | DU-145 prostate 23.4% | MDA-MB-231 breast 31.4% | SF-268 CNS 32.9% | SF-539 CNS 20.3% | M14 melanoma 19.7%

CCN(CC)CCNc1ccc(N=Nc2cnc3ccccc3c2)c2ccccc12
active: NCI-H23 lung -92.6% | NCI-H226 lung -73.6% | HOP-62 NSCLC -84.6% | NCI-H460 lung -78.8% | HOP-92 NSCLC -82.4% | NCI-H522 lung -87.2% | A549/ATCC NSCLC -97.9% | 786-0 renal -87.9% | COLO 205 colon -82.2% | DU-145 prostate -85.1% | MALME-3M melanoma -56.5% | MDA-MB-231 breast -87.6% | SF-268 CNS -77.7% | SF-295 CNS -53.9% | SF-539 CNS -97.4% | M14 melanoma -67.3%
inactive: NCI-H322M lung 10.8%

CCc1nc2cc(/C=C/C(=O)NO)c(F)cc2c(=O)n1CCc1ccccc1
active: NCI-H23 lung -5.22% | NCI-H226 lung 3.63% | HOP-62 NSCLC -4.23% | NCI-H460 lung 3.81% | HOP-92 NSCLC 7.39% | A549/ATCC NSCLC -2.46% | 786-0 renal 0.452% | COLO 205 colon -33.1% | DU-145 prostate 4.01% | K-562 leukemia 6.83% | RXF 393 renal -21.3% | SF-268 CNS 8.51% | SF-539 CNS 1.7% | M14 melanoma 3.41%
inactive: NCI-H322M lung 20.5% | NCI-H522 lung 10.6% | MDA-MB-231 breast 15.5% | SF-295 CNS 13.5%

CCOC(=O)Sc1ncnc2nc[nH]c12
inactive: NCI-H23 lung 64.8% | NCI-H226 lung 37.4% | NCI-H322M lung 40.4% | HOP-62 NSCLC 17.2% | NCI-H460 lung 71.8% | HOP-92 NSCLC 12.2% | A549/ATCC NSCLC 104% | 786-0 renal 18% | COLO 205 colon 103% | DU-145 prostate 38% | MALME-3M melanoma 59.2% | MDA-MB-231 breast 45.7% | SF-268 CNS 65.8% | SF-295 CNS 36.8% | SF-539 CNS 36.7% | M14 melanoma 13.7%
active: NCI-H522 lung -18.8%

C=CCCCOC1[C@H](OCc2ccccc2)C(OCc2ccccc2)C(OC)O[C@@H]1CNC(=O)c1cccc(I)c1 (some centres not stated)
active: NCI-H460 lung -7.83%
inactive: NCI-H23 lung 44.2% | NCI-H226 lung 66.5% | NCI-H322M lung 70.3% | HOP-62 NSCLC 77.7% | HOP-92 NSCLC 67.2% | NCI-H522 lung 42.1% | A549/ATCC NSCLC 27.2% | 786-0 renal 39.5% | DU-145 prostate 49.7% | K-562 leukemia 52% | MALME-3M melanoma 80.4% | MDA-MB-231 breast 58% | RXF 393 renal 38.1% | SF-268 CNS 31.3% | SF-295 CNS 35% | SF-539 CNS 31.8% | UACC-257 melanoma 36.8% | M14 melanoma 47.1%

COc1cc(OC)c(C(=O)/C=C/c2cc3c(cc2OCc2ccccc2)OC(C)(C)CC3)cc1CC=C(C)C
inactive: NCI-H23 lung 48.2% | NCI-H226 lung 43.2% | NCI-H322M lung 79.6% | HOP-62 NSCLC 85.2% | NCI-H460 lung 78.6% | NCI-H522 lung 65.2% | A549/ATCC NSCLC 32.9% | 786-0 renal 79.9% | COLO 205 colon 84.7% | DU-145 prostate 51.9% | MALME-3M melanoma 77.8% | MDA-MB-231 breast 52.4% | SF-268 CNS 49.1% | SF-295 CNS 66.9% | SF-539 CNS 79.4% | M14 melanoma 68.2%
active: HOP-92 NSCLC -21.7%
